Drawing on PubChem BioAssay (EPA / NIEHS), this text covers AC50 and outcome for 39 molecules.

Some structures have more than one record in an assay (separate samples or runs), and their calls can disagree. Active and inactive are the calls of the source. How the source made its calls: active means hit-call score of the fitted dose curve at least 0.9, where 1 is the maximum; inactive means score below 0.9.

Read-out in the test: Fatty Acid-Binding Protein 1 (FABP1), FABP1 (gene 2168)
Briefly: LTEA_HepaRG_FABP1: Life Technologies and Expression Analysis (LTEA) Assay for Fatty Acid-Binding Protein 1 (FABP1) using HepaRG (AID 2283494). The following applies: mRNA level, 48 h; actives raise or lower the signal. As for the experimental part:
LTEA_HepaRG is a cell based, multiplexed-readout assay that uses HepaRG, a human liver cell line, with measurements taken at 48 hours after chemical dosing on a 96-well plate.LTEA_HepaRG_FABP1 is one of 102 assay component(s) measured in the LTEA HepaRG cell culture assay. It is a marker of Steatosis.Data from the assay component LTEA_HepaRG_FABP1 was analyzed into 1 endpoint. This assay endpoint, LTEA_HepaRG_FABP1, was analyzed with bidirectional fitting relative to DMSO as the negative control and baseline of activity. Using a type of inducible reporter, measures of mRNA induction for gain or loss-of-signal activity can be used to understand regulation of transcription factor activity. To generalize the intended target to other relatable targets, this assay endpoint is annotated to the transporter intended target family, where the subfamily is fatty acid carrier protein.
A total of 1060 chemcials from the ToxCast library were tested in eight-point concentration-response experiments. Cell culture and cytotoxicity assays were conducted at Thermo Fisher Scientific's Custom Services facility (Madison, WI). A single lot of human HepaRG cells (Thermo Fisher Scientific, Frederick, MD) was used for the cell culture experiments. 96-well format collagen type I coated plates of human HepaRG cells were prepared using established methods. Briefly, cryopreserved HepaRG cells were thawed, plated at a density of approximately 100,000 cells/well in HepaRG Thaw, Plate, and General Purpose media (HPRG770, Thermo Fisher Scientific), and incubated for 48 hours. 0.5% DMSO was selected as vehicle control to balance the requisite need of DMSO in HepaRG cultures to maintain differentiation (for example, baseline metabolism, proportions of hepatocytes vs. cholangiocytes), while enabling further hepatic receptor pathway activation (for example, PXR and CAR) in response to chemical exposure. 48 hours after plating, the culture medium was replaced with HepaRG Serum-Free Incudtion Media. Cells were exposed to each test chemical in duplicate and maintained in CO2 incubators for another 48 hours. Chemical plates were thawed to room temperature and 200x concentrations of treatment groups were prepared. 8-point conentration-reponse curves were made with the highest exposure at 100 uM, followed by half-log dilutions, all in 0.5% DMSO. Each test plate contained variouse controls, induction positive controls (1mM phenobarbital), cytotoxicity positive controls ([…] aflatoxin B1), vehicle controls (0.5% DMSO), and total lysis controls (0.5% DMSO). Cell morphology images were taken using an Essen IncuCyte FLR automated microscope, with six 96-well plates imaged in about 24 minutes. Images were captured and exported and JPEG files. Spent culture media was transfered to black-well plates for the LDH assay, and remaining media was sorted at -80 C for later use. Cells were treated with RLT buffer and frozen until shipped for gene expression analysis. Total RNA was isolated from the cell suspension in 75 uL of Buffer RLT (Qiagen, Germantown, MD 20874) by Quintiles/Expression Analysis (Durham, NC) using a custom isolation procedure. Total RNA from each plate well was transferred to a preamplification plate. Fluidigm's 96.96 Dynamic ArrayTM (Fluidigm, Amsterdam, the Netherlands) technology was used for gene expression analyses by quantitative reverse transcription polymerase chain reaction (qRT-PCR, performed by Quintiles/Expression Analysis, Durham, NC)89. Standard TaqManTM Assays (Applied Biosystems/ThermoFisher Scientific, Foster City, CA) were used to assess the expression of 93 genes selected based on their selectivity and sensitivity to important hepatic receptors known to be modulated by environmental chemicals; importance in human hepatocyte functionality; and hepatotoxicity. […]
Consider `CC(=O)[C@H]1CC[C@H]2[C@@H]3CCC4=CC(=O)CC[C@]4(C)[C@H]3CC[C@]12C`, for which the AC50 is 35.8 µM (active).
Turning to `CCOC(=O)NCCOc1ccc(Oc2ccccc2)cc1`, the AC50 was 79.1 µM (active).
For the molecule `CCCCOC(=O)[C@@H](C)Oc1ccc(Oc2ccc(C(F)(F)F)cn2)cc1`, the molecule was classed as inactive.
Turning to `CCCN(CCC)c1c([N+](=O)[O-])cc(C(F)(F)F)c(N)c1[N+](=O)[O-]`, the AC50 was 24.9 µM (active).
Regarding `CCSC(=O)N(CC(C)C)CC(C)C`, the call was inactive.
On to `CCOC(=O)COc1cc(-n2ncc(C(F)(F)F)c(C)c2=O)c(F)cc1Cl`, for which the call was inactive.
On the same count and under the same terms, then `COCCO`, with “inactive”.
Still for that read-out and setting: to `CCCCOCCOCCOCc1cc2c(cc1CCC)OCO2` belongs “inactive”; to `C[C@]12C[C@H](O)[C@H]3[C@@H](CCC4=CC(=O)CC[C@@]43C)[C@@H]1CC[C@@H]2C(=O)CO`, “inactive”.
As for `c1ccc2[nH]c(-c3cscn3)nc2c1`, the result was inactive.
With `CCCOC(=O)c1ccc(C(=O)OCCC)nc1`, the molecule was called inactive.
As to `CCNc1nc(N)nc(Cl)n1`, the call was inactive.
As to `CC(C)(C)[C@@H](O)[C@@H](Cc1ccc(Cl)cc1)n1cncn1`, the concentration at half-maximal activity (AC50) was 50 µM (active).
Regarding `CCCN(CCC)C(=O)SCC`, the molecule was classed as inactive.
With `CCCCC(CC)CN1C(=O)C2C3C=CC(C3)C2C1=O` (stereo not given), the AC50 was 72.5 µM (active).
Turning to `N[C@@H](Cc1cc(I)c(Oc2ccc(O)c(I)c2)c(I)c1)C(=O)O`, the AC50 is 40 µM (active).
For `CC(C)(c1ccc(O)cc1)c1ccc(O)cc1`, the call was inactive and the AC50 was 50 µM (active).
For `COC(=O)c1ccccc1C(=O)O`, the molecule was classed as inactive.
Turning to `O=C(O)C1(C(=O)Nc2ccc(Cl)cc2Cl)CC1`, the AC50 was 77.5 µM (active).
For the molecule `CCCOC(=O)NCCCN(C)C`, the call was inactive.
`S=C([S-])NCCNC(=S)[S-].[Mn+2]`: the AC50 was 3.58 µM (active).
For `O=C(c1ccccc1)C1CCCCC1`, the molecule was called inactive.
In the case of `C#C[C@]1(O)CC[C@H]2[C@@H]3CCC4=CC(=O)CC[C@@H]4[C@H]3CC[C@@]21CC`, the AC50 is 0.713 µM (active).
For `CCOC(=O)c1ccc(O)cc1`, the outcome was inactive.
For the molecule `N#CSCSc1nc2ccccc2s1`, the AC50 is 88.5 µM (active).
In the case of `C[C@]12CC[C@@H]3c4ccc(O)cc4C[C@@H](CCCCCCCCCS(=O)CCCC(F)(F)C(F)(F)F)[C@H]3[C@@H]1CC[C@@H]2O` (stereo not given in full), the AC50 is 25.8 µM (active).
With `CCCCOC(=O)C(C)Oc1ccc(Oc2ccc(C(F)(F)F)cn2)cc1` (stereo not given), the result was inactive.
In the case of `COC(=O)CSc1cc(N=c2sc(=O)n3n2CCCC3)c(F)cc1Cl`, the molecule was classed as inactive.
For the molecule `COC(=O)c1ccc(I)cc1S(=O)(=O)NC(=O)Nc1nc(C)nc(OC)n1`, the molecule was classed as inactive.
As to `CCN(CC)C(=O)c1cccc(C)c1`, the molecule was called inactive.
Regarding `CCCCC(CC)COC(=O)c1ccccc1C(=O)O` (stereo not given), the outcome was inactive.
For the molecule `CC1(C)C(C=C(Cl)Cl)C1C(=O)OCc1cccc(Oc2ccccc2)c1` (stereo not given), the result was inactive.
Same read-out and setting: to `OB(O)O` belongs “inactive”.
As for `Oc1ccc(C(c2ccc(O)cc2)C(Cl)(Cl)Cl)cc1`, the AC50 is 94.3 µM (active).
For the molecule `COc1c(Cl)ccc(Cl)c1C(=O)O`, the molecule was classed as inactive.
Consider `O=C(c1ccc(O)cc1O)c1ccc(O)cc1O`, for which the result was inactive.
Turning to `CCCCCCC(C)OC(=O)COc1nc(F)c(Cl)c(N)c1Cl` (stereo not given), the result was inactive.
For `CCN(Cc1c(F)cccc1Cl)c1c([N+](=O)[O-])cc(C(F)(F)F)cc1[N+](=O)[O-]`, the AC50 is 38.7 µM (active).
Consider `CCOC(=O)C(C)Oc1ccc(Oc2cnc3cc(Cl)ccc3n2)cc1` (stereo not given), for which the AC50 was 0.388 µM (active).
